Screening data: PubChem BioAssay, several laboratories
TWEAK Fn14 block: inhibitors of TWEAK-Fn14 interaction signaling. inhibition, % at 10 µM. TWEAK-stimulated Fn14 reporter cells, luciferase luminescence, 8 h. 360,000 compounds, 2% hits. AID 1159606; in the data active = inhibition above about 50%
CF NFkB block: cystic fibrosis NF-kB activation inhibition; 360,000 compounds, 0.86% hits; AID 588850; KKLEB NF-kB-GFP reporter, PAF-induced, GFP fluorescence overnight; inhibition, % at 5 µM;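 active = at least 50% inhibition at 5 µM, scaled per plate between neutral and stimulator controls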;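 also: PAF is a Pseudomonas aeruginosa culture filtrate used as stimulus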
EWS-Fli block: inhibitors of EWS/Fli oncoprotein transcriptional activity | A673 NR0B1-luciferase reporter, viability-normalised | 350,000 compounds, 0.67% hits | inhibition, % at 12.6 µM;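 active = mean inhibition of at least 50% after viability correction, with every replicate also passing that limit; inconclusive = mean reaches 50% but only one of two replicates passes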;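 also: firefly luciferase signal divided by Alamar Blue viability fluorescence both relative to DMSO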
TROY NFkB inh: TROY signaling inhibition; Q293 LMP1-TROYcd NF-kB luciferase reporter, 4 h; inhibition, % at 10 µM; 360,000 compounds, 0.98% hits; AID 1347056;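 active = compounds whose plate-normalised and pattern-corrected inhibition of the luciferase reporter signal at the single screening dose is 50% or more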
LGR2 inh: inhibitors of bursicon-induced Drosophila LGR2 receptor cAMP signaling | inhibition, % at 9.99 µM | 380,000 compounds, 0.35% hits | HEK293 LGR2, CRE-luciferase, bursicon-stimulated, 4 h | AID 720647;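 active = drop in luminescence signal, shown as inhibition above about 50% in the replicate tests, limit read from the data, passing the limit was not always enough; inconclusive = probably only some replicates passing the limit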;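 also: agonist challenge used bursicon conditioned medium at about half maximal strength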
KKLEB cytotox: counter-screen for CF NF-kB inhibitors: cytotoxicity | KKLEB CF airway cells viability, ATPlite luminescence, overnight; hits give low values; cells stimulated with P. aeruginosa culture filtrate | activity change (cytotoxicity), % at 5 µM | 360,000 compounds, 0.36% hits;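 active = corrected activity change at or below -50% at 5 µM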
Numbers stand for hits; – = inactive; ? = inconclusive; · = no result shown. Compounds with a hit are over-represented: about 2.6% of the library has one in this group of screens.

SMILES | TWEAK Fn14 block | CF NFkB block | EWS-Fli block | TROY NFkB inh | LGR2 inh | KKLEB cytotox
O=C(O)[C@H]1[C@H](CO)[C@H]2Cn3c(ccc(-c4ccncc4)c3=O)[C@@H]1N2C(=O)C1CC1 | · | · | – | · | – | ·
CN(C)C(=O)Oc1ccc(OCc2nc3ccccc3[nH]2)cc1 | 68 | – | – | – | 53 | –
CCOC(=O)c1c(N)n(CCN2CCCCC2)c2nc3ccccc3nc12 | – | – | · | – | – | –
O=C(C1CC1)N1C[C@@H]2N[C@H](C1)[C@@H]2c1ccc(-c2ccncc2)cc1 | · | · | 80 | · | 65 | ·
CC(C)(C)c1cc(C=C(C#N)C#N)cc(C(C)(C)C)c1O | 73 | – | – | 57 | – | –
CCC(C)C(=O)N[C@@H](c1ccccc1)[C@@H](O)C(=O)O[C@H]1C[C@@]2(O)[C@@H](OC(=O)c3ccccc3)C3[C@](C)(C(=O)[C@H](OC(C)=O)C(=C1C)C2(C)C)[C@@H](O)C[C@H]1OC[C@@]31OC(C)=O (stereo partly drawn) | – | – | 56 | – | – | –
O=C(O)[C@H]1[C@H](CO)[C@H]2Cn3c(ccc(-c4ccncc4)c3=O)[C@@H]1N2S(=O)(=O)c1ccccc1F | · | · | – | · | – | ·
O=C(Cc1ccccn1)N1CCCCN2[C@H](C1)[C@@H](c1ccc(C#Cc3ccccc3)cc1)[C@@H]2CO | · | · | – | · | – | ·
CCCCCc1nc2c(c(=O)c3ccccc3n2C)c(=O)n1C1CCCCCC1 | – | – | – | 88.9 | · | –
O=C(O)c1nn(Cc2ccc(Cl)cc2Cl)c2ccccc12 | – | – | – | – | 63.0 | –
COC(=O)[C@@H]1[C@@H](CO)[C@@H]2Cn3c(ccc(-c4ccccc4F)c3=O)[C@H]1N2C(C)=O | · | · | – | · | – | ·
O=[N+]([O-])c1ccc(NCc2ccccc2)c2nonc12 | · | · | – | · | – | ·
Cc1cccc(C)c1-n1nnnc1C(c1ccccc1)N1CCC2(CC1)C(=O)NCN2c1ccccc1 (stereo not drawn) | – | – | – | – | – | –
O=c1[nH]c2ccccc2n1C1CCN(C(CCc2ccccc2)c2nnnn2C2CCCC2)CC1 (stereo not drawn) | 50.7 | 84.3 | – | 53.1 | 65.4 | -95.7
C[C@H](CO)N1C[C@H](C)[C@H](CN(C)C(=O)Oc2cccc3ccccc23)OCc2cn(nn2)CCCC1=O | · | · | – | · | – | ·
O=C(CF)N(O)c1ccc(C=Cc2ccccc2)cc1 | – | – | – | – | 58 | –
O=C(Cc1ccccc1)N1CCN(Cc2ccccn2)CC1 | 92.3 | – | · | – | – | –
O=[N+]([O-])c1ccc(NCc2ccc(Cl)cc2)c2ccncc12 | 50.6 | – | – | – | – | –
COc1ccc(-n2c(O)c(/C=C3\C=Nc4ccc(Br)cc43)c(=O)[nH]c2=O)c(OC)c1 | 55.2 | – | – | – | – | –
CCCNC(=O)N1[C@@H]2c3ccc(-c4ccccc4OC)c(=O)n3C[C@H]1[C@H](CO)[C@H]2C(=O)O | · | · | – | · | – | ·
CC1(CCO)CC(C)(CCc2ccccc2)OO1 (stereo not drawn) | · | · | 67 | · | · | ·
COc1ccc2[nH]c(C)c(CCNCc3cc(OC)c(OC)c(OC)c3)c2c1 | – | – | – | – | – | –
CCOC(=O)[C@]12Cc3cc(OC)ccc3[C@H]1N(Cc1ccccc1)C(=O)c1cc(OC)ccc12 | – | · | – | – | – | ·
Oc1ccc(Cl)c(Cl)c1 | – | – | – | – | – | –
COc1cccc2c1cc([N+](=O)[O-])c1c(C(=O)O)cc3c(c12)OCO3 | – | – | – | – | 67.3 | –
SMILES | TWEAK Fn14 block | CF NFkB block | EWS-Fli block | TROY NFkB inh | LGR2 inh | KKLEB cytotox
CCOC(=O)[C@]12Cc3cc4ccccc4cc3[C@H]1N(Cc1ccccc1)C(=O)c1cc(OC)ccc12 | 56 | · | – | – | – | ·
CCc1ccc(N2C(=O)NC(=O)/C(=C\C=C\c3ccco3)C2=O)cc1 | – | – | 70.6 | – | – | –
O=C(COc1ccccc1)N1CCN(C/C=C/c2ccccc2)CC1 | – | – | · | – | · | –
CN1CCc2cc(O)cc3c2[C@H]1Cc1ccc(O)c(O)c1-3 | – | – | – | – | – | -77
CC1(C)CC[C@]2(C)CC[C@]3(C)C4C[C@@H]5OO[C@@]6(O5)C(CCCC6(C)C)[C@]4(C)CC[C@@]3(C)C2C1 (stereo partly drawn) | – | 56 | · | – | · | –
Cc1cccc(C)c1-n1nnnc1C(C1CC1)N1CCC2(CC1)C(=O)NCN2c1ccccc1 (stereo not drawn) | – | – | – | 75.2 | – | –
CCCCn1c(NC(=O)c2ccc(Br)o2)c(C(=O)OCC)c2nc3ccccc3nc21 | 70.5 | – | – | 59.2 | – | –
COC(=O)C1=Nc2ccccc2/C1=C\c1c(O)n(-c2cc(OC)ccc2OC)c(=O)[nH]c1=O | 60 | – | – | – | – | –
N#CC(C#N)=Cc1ccc(O)c(O)c1 | – | – | – | – | – | –
CN1[C@@H]2c3cccc(=O)n3C[C@H]1[C@H](CO)[C@H]2C(=O)NCC1CC1 | · | · | – | · | – | ·
Cc1ccccc1-n1c(O)c(/C=C2/C(c3ccccc3)=Nc3ccccc32)c(=O)[nH]c1=O | 56 | – | – | – | – | –
CC=Cc1ccc2n(c1=O)C[C@@H]1[C@@H](CO)[C@H](C(=O)OC)[C@H]2N1CC1CCCC1 (mixture of isomers) | · | · | – | · | – | ·
CC1=Nc2ccccc2/C1=C/c1c(O)n(C)c(=O)[nH]c1=O | – | – | – | – | – | –
CN1CCN(Cc2ccc3ccccc3c2)CC1 | – | – | – | – | – | –
N#Cc1cccc(-c2ccc([C@H]3[C@@H](CO)N4CCCCN(C(=O)Cc5ccccc5)C[C@@H]34)cc2)c1 | · | · | – | · | – | ·
COC(=O)[C@H]1[C@H](CO)[C@H]2Cn3c(ccc(-c4cccc(C(=O)N(C)C)c4)c3=O)[C@@H]1N2C(=O)NC(C)C | · | · | – | · | – | ·
COC(=O)C[C@H]1CC[C@@H]2NC[C@H](O)COC[C@H]2O1 | · | · | – | · | – | ·
CC1OC(OC2C=C3CCC4C(CCC5(C)C(c6ccc(=O)oc6)CCC45O)C3(C)CC2)C(O)C(OC2OC(CO)C(O)C(O)C2O)C1O (stereo not drawn) | 85.8 | 94.9 | ? | – | 84.5 | -61.8
CCC(c1nnnn1-c1ccc2c(c1)OCCO2)N1CCC(n2c(=O)[nH]c3ccccc32)CC1 (stereo not drawn) | – | 78.9 | – | – | – | -76.4
CCOc1ccc(-n2c(-c3ccoc3)nc3ccccc3c2=O)cc1 | – | – | · | – | – | –
CCOC(=O)C1(c2ccccc2)CCN(CC(=O)Nc2cccc3ccccc23)CC1 | – | – | · | – | – | –
Cc1cccc(-n2c(O)c(/C=C3/C(c4ccccc4)=Nc4ccccc43)c(=O)[nH]c2=O)c1 | 53 | – | – | – | – | –
Cc1ccc(CN2C(=O)NC(=O)C3(Cc4c(nc5ccccn5c4=O)N4CCCCCC43)C2=O)cc1 (stereo not drawn) | – | – | · | 87 | · | –
COc1ccc(OC(=O)N(C)C[C@H]2OCc3ccccc3-c3c(n(C)c4ccccc34)C(=O)N([C@H](C)CO)C[C@@H]2C)cc1 | · | · | – | · | – | ·
O=[N+]([O-])c1ccc(CNCCc2ccccc2)cc1 | 98.1 | – | – | – | – | –
CCCCn1c(N)c(C(=O)NCCN2CCOCC2)c2nc3ccccc3nc21 | – | – | · | 63.8 | · | –
